Compound activity: PubChem BioAssay, several laboratories
Mtb bLac sens: beta-lactam sensitization of Mtb H37Rv, H37Rv; M. tuberculosis H37Rv growth with meropenem, percent inhibition; inhibition, % at 25 µM; AID 434955, 2010; actives 0.27% (n = 330,000); call rule not given here;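 further: growth measured after seven days incubation then overnight dye step; 0% = bacteria only wells and 100% = bacteria with antibiotic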
RN4220 kill: growth inhibition of S. aureus RN4220, primary screen, OD600; 16 h; inhibition, % (concentration not given with the values); actives 0.33% (n = 330,000); AID 1259311, 2017; in the data active means inhibition above about 85%;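 further: plate controls were untreated cells for no effect and reference antibiotic for full effect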
ugtP null kill: growth inhibition of ugtP-null S. aureus, primary screen, RN4220 ugtP deletion, OD600; growth inhibition, % (test concentration not listed); 16 h; actives 0.54% (n = 330,000); in the data active means growth inhibition above about 68%;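 further: plate controls were untreated wells for no effect and antibiotic for full effect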
Mtb hypoxia inh: PubChem AID 1159583; M. tuberculosis hypoxia-regulated fluorescent reporter, fluorescence; fluorescence inhibition, % (concentration not given with the values); actives 0.1% (n = 300,000); in the data active means fluorescence inhibition mostly above about 23%, no sharp cut-off; inactive means mostly below about 17%
* hit, by the source's call. The list is not random: actives were taken first. Their share in the collection is about 0.61%.

What do the screens show for `CCCC(=O)Nc1cccc2c1CCCC2`?
Mtb bLac sens: 9; RN4220 kill: 3; ugtP null kill: -6; Mtb hypoxia inh: 6

What do the screens show for `CCOC(=O)C1=C(COC(=O)c2ccc(OC)c(S(=O)(=O)N3CCOCC3)c2)NC(=O)NC1C` (configuration not stated)?
RN4220 kill: 1; ugtP null kill: 2; Mtb hypoxia inh: 18*

Results for Cc1[nH][nH]c(=O)c1C(c1c(C)[nH][nH]c1=O)c1cn(Cc2cccc3ccccc23)c2ccccc12 ?
Mtb bLac sens: 95; RN4220 kill: 50; ugtP null kill: 94*

What do the screens show for `O=C1Nc2ccccc2Oc2cc([N+](=O)[O-])cc(Oc3ccccc3)c21`?
Mtb bLac sens: 3; RN4220 kill: 93*; ugtP null kill: 86; Mtb hypoxia inh: 4

What do the screens show for `Cc1oc2cc(Br)c(O)c(Br)c2c1-c1ccccc1`?
Mtb bLac sens: 8; RN4220 kill: -4; ugtP null kill: 87*; Mtb hypoxia inh: 18

How did CSCc1cc(N(C)c2ccccc2)nc(-c2ccccc2)n1 do in these assays?
Mtb bLac sens: 7; RN4220 kill: 0; ugtP null kill: 88*; Mtb hypoxia inh: -4

Results for COc1ccc(C)cc1-n1nnnc1SC(C)C(=O)NC1CCCC1 (configuration not stated) ?
Mtb bLac sens: -7; RN4220 kill: 0; ugtP null kill: 5; Mtb hypoxia inh: 25*

How did CCCCCCCCCCCC(=O)c1c(O)cccc1O do in these assays?
Mtb bLac sens: -5; RN4220 kill: 100*; ugtP null kill: 100*

How did COc1ccc(C#Cc2c(-c3ccccc3)n(C)c3ccccc23)cc1 do in these assays?
Mtb bLac sens: -4; RN4220 kill: 3; ugtP null kill: -7; Mtb hypoxia inh: 10

Results for COP(=O)(OC)C(NC(=O)C=Cc1ccccc1)C(Cl)(Cl)Cl (configuration not stated) ?
RN4220 kill: 4; ugtP null kill: 4; Mtb hypoxia inh: 9

Results for O=C(NN=Cc1ccc([N+](=O)[O-])o1)c1cn(-c2ccccc2)nc1-c1ccc(Cl)cc1 ?
RN4220 kill: 99*; ugtP null kill: 99*; Mtb hypoxia inh: -11

How did NC(=O)c1cc2ccccc2oc1=NNC(=O)c1cccs1 do in these assays?
RN4220 kill: 3; ugtP null kill: -10; Mtb hypoxia inh: 10

What do the screens show for `COc1cc(OC)cc(-c2sc3ccc(OC)cc3c2-c2ccc(O)cc2)c1`?
Mtb bLac sens: 66; RN4220 kill: 99*; ugtP null kill: 100*; Mtb hypoxia inh: 7

Results for O=C(CSc1nnc(-c2ccc(F)cc2)o1)N1CCCCC1 ?
Mtb bLac sens: 76; RN4220 kill: 2; ugtP null kill: -6; Mtb hypoxia inh: 46*

Results for CC(C)(C)c1ccc(C=NNC(=O)CN2CCS(=O)(=O)CC2)cc1 ?
RN4220 kill: 0; ugtP null kill: -2; Mtb hypoxia inh: 0

Results for CC1CCCN(C(=O)CSc2nnc(-c3cccs3)o2)C1 (configuration not stated) ?
Mtb bLac sens: 92; RN4220 kill: 5; ugtP null kill: 6; Mtb hypoxia inh: 51*

Results for CCOc1ccccc1-c1cc(C(=O)NN=Cc2ccc3c(c2)OCO3)c2ccccc2n1 ?
RN4220 kill: 4; ugtP null kill: -4; Mtb hypoxia inh: -17

How did O=[N+]([O-])c1cccc(-n2cccc2C=NNc2nc(N3CCCCC3)nc(N3CCCCC3)n2)c1 do in these assays?
RN4220 kill: 6; ugtP null kill: 2; Mtb hypoxia inh: 5

How did CCCCCC(=O)Nc1cccc(C2=NOC3(C2)CC(C(N)=O)N(C(=O)COc2ccc(Cl)cc2)C3)c1 (configuration not stated) do in these assays?
RN4220 kill: -1; ugtP null kill: -9; Mtb hypoxia inh: 10

What do the screens show for `CC(C)c1ccc(-n2c(O)c(/C=N/NC(=O)c3ccccc3O)c(=O)[nH]c2=S)cc1`?
Mtb bLac sens: 2; RN4220 kill: 88; ugtP null kill: 10*; Mtb hypoxia inh: 15

Results for COc1ccc(/C=C/C(=O)c2ccc(O)cc2)cc1COc1ccc(F)cc1 ?
Mtb bLac sens: -5; RN4220 kill: 58; ugtP null kill: 87*; Mtb hypoxia inh: -1

What do the screens show for `O=[N+]([O-])c1ccc(O)c(/C=N/Nc2nn[nH]n2)c1`?
Mtb bLac sens: 5

What do the screens show for `Cc1nc2ccccc2n1N=Cc1ccc([N+](=O)[O-])o1`?
RN4220 kill: 101*; ugtP null kill: 100*
